Consider 61 molecules from PubChem BioAssay AID1578 (Sanford-Burnham Center for Chemical Genomics, 2009).

SMILES strings stand for the structures. Out of some 290,000 compounds screened, about 3,000 (1%) were called active. This is one part of a sample in which actives are shown more often than they occur. Rule as the data show it: active = inhibition mostly above about 36% (no sharp cut-off); inactive = mostly below about 34%.

A short description of this experiment: inhibition of NOD1-driven NF-kB reporter – cell-based, luminescence, uHTS, primary screen (AID 1578).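 Also: HEK-293T reporter cells stimulated with the NOD1 agonist gamma-tri-DAP.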 As to conditions: NOD1-driven NF-kB luciferase reporter cells, at 4 µM, stronger effect = higher value.
With `CCN(CC)c1ccc(/C=N/Nc2nc3ccccc3[nH]2)c(O)c1`, the inhibition was 11.9% (inactive).

`COc1ccc(OCC(=O)Nc2ccc(NC(=O)c3ccccc3Cl)c(OC)c2)cc1`: the inhibition was -16.9% (inactive).

With `CCCC(C)NC(=O)/C=C/c1cccc([N+](=O)[O-])c1` (stereo unspecified), the inhibition is -26.2% (inactive).

For `Cc1cc(NC(=O)c2cc3ncc(Br)cn3n2)no1`, the inhibition is -40.8% (inactive).

`Oc1c(Br)cc(/C=N/n2c(-c3ccccc3)n[nH]c2=S)c(Br)c1O`: the inhibition was -1.1% (inactive).

Consider `O=C(O)c1ccc(S(=O)(=O)c2ccc3c(c2)C(=O)N(c2ccc(Br)cc2)C3=O)cc1`, for which the inhibition was -8.2% (inactive).

In the case of `COc1ccc(C2=NN(S(C)(=O)=O)C(c3cccs3)C2)cc1` (stereo unspecified), the inhibition is -16.2% (inactive).

As for `Cc1c(OCC(=O)NCCCn2ccnc2)ccc2c3c(c(=O)oc12)CCC3`, the inhibition is -17.1% (inactive).

Take `CCc1ccc(OCC(=O)NNC(=O)c2nn(CC)c(=O)c3ccccc23)cc1`: the inhibition was -23.6% (inactive).

Consider `CCOC(=O)c1c(C)nc2sc(C(N)=O)c(N)c2c1-c1ccccc1`, for which the inhibition is 31% (inactive).

On to `Cc1cc(NC(=O)CSc2cn(CCNC(=O)c3ccc(Cl)cc3)c3ccccc23)no1`, for which the inhibition was 75.9% (active).

`O=C(O)c1ccc(NC(=O)c2cccc(N3C(=O)C4C5CCC(C5)C4C3=O)c2)cc1` (stereo unspecified): the inhibition was -29.6% (inactive).

Consider `CCOc1ccc(S(=O)(=O)N2CCCC(C(=O)N3CCN(CC)CC3)C2)cc1Cl` (stereo unspecified), for which the inhibition is -13.6% (inactive).

For `COc1ccc(NC(=O)CCC(=O)N/N=C/c2cn(C)nc2C)cc1`, the inhibition is 10.7% (inactive).

Turning to `CCOC(=O)c1cnc(SCC(=O)Nc2ccc(N3CCOCC3)cc2)nc1N`, the inhibition is -15% (inactive).

`CCn1nc(NC(=O)c2cccnc2)c2cc3cccc(C)c3nc21`: the inhibition is -11.6% (inactive).

Regarding `COc1ccc(N2CCN(C(=O)NC(=O)c3ccc(Cl)cc3)CC2)cc1`, the inhibition is -13.4% (inactive).

On to `COc1cc(/C=C2\C(=O)NN(c3ccccc3)C2=O)cc([N+](=O)[O-])c1O`, for which the inhibition is -38.3% (inactive).

On to `COc1ccc([N+](=O)[O-])c(S(=O)(=O)c2ccccc2)n1`, for which the inhibition is 61.7% (active).

For the molecule `Cc1c(C(C)(C)C)s/c(=N/S(=O)(=O)c2ccccc2)n1C`, the inhibition is 3% (inactive).

As for `CN(C1=C(NC(=O)c2ccccc2)C(=O)c2ccccc2C1=O)C1CCS(=O)(=O)C1` (stereo unspecified), the inhibition is -26.1% (inactive).

Regarding `O=C(NCCCn1ccnc1)/C(=C\c1cccnc1)NC(=O)c1ccco1`, the inhibition is -5.2% (inactive).

On to `Cc1ccc(C)c(N2CCN(C(=O)CCS(=O)(=O)c3cccc4nonc34)CC2)c1`, for which the inhibition was 1.8% (inactive).

Consider `Cc1nn(-c2ccccc2Cl)c(Cl)c1/C=N/Nc1cccc(C(=O)O)c1`, for which the inhibition is 19.9% (inactive).

Take `Cc1cc2oc(=O)cc(C)c2cc1NC(=O)CCC(=O)O`: the inhibition is -10.8% (inactive).

As for `Cc1ccc2nc(NC(=O)CCCc3nc4ccccc4s3)sc2c1`, the inhibition is -29% (inactive).

For `CCOn1c(-n2nc(C)cc2C)nc2ccccc2c1=O`, the inhibition was 0.7% (inactive).

`CC(SCC(=O)O)c1nc2ccccc2[nH]1` (stereo unspecified): the inhibition was 10.8% (inactive).

On to `CC1CCCN(S(=O)(=O)c2ccc3oc(=O)ccc3c2)C1` (stereo unspecified), for which the inhibition was -39.5% (inactive).

For `COc1cc2c(=O)n(CCC(=O)NCC3CCCO3)c(=O)n(CC(=O)Nc3ccc(C)c(C)c3)c2cc1OC` (stereo unspecified), the inhibition is -11.3% (inactive).

In the case of `O=[N+]([O-])c1cccc(Nc2nc(Cl)nc(Cl)n2)c1`, the inhibition was 14.4% (inactive).

`CCOC(=O)c1cnc2ccc(OCC)cc2c1NCc1ccccc1`: the inhibition was -5.7% (inactive).

For the molecule `Cc1nc2ccc(NC(=O)c3cccs3)cc2c(=O)n1Cc1ccc(Cl)cc1`, the inhibition was 23% (inactive).

Take `Cc1ccc(CNC(=O)C2CCN(c3nn4c(=O)cc(C)nc4s3)CC2)cc1`: the inhibition was -23.9% (inactive).

With `Cc1ccc(CNC(=O)C2CCN(S(=O)(=O)c3ccc(Br)s3)CC2)cc1`, the inhibition was 16% (inactive).

For `CC(C1CC1)N(Cc1ccccc1)C(=S)Nc1ccccc1Cl` (stereo unspecified), the inhibition was -9.7% (inactive).

For `COc1cc(OC)cc(-c2nnc(Nc3nc4c(F)cccc4s3)o2)c1`, the inhibition was 21% (inactive).

For `Cc1ccccc1NC(=O)c1ccccc1-c1ccccc1`, the inhibition was -24.9% (inactive).

`COc1cccc(CNS(=O)(=O)c2ccc3c(c2)CC(C)N3C(=O)C2CC2)c1` (stereo unspecified): the inhibition is 11.6% (inactive).

As for `CCOC(=O)N1CCN=C1SCc1ccc(Cl)c(Cl)c1`, the inhibition was -47.1% (inactive).

In the case of `COc1ccc2c(=O)c(Oc3ccc(C(=O)O)cc3)c(C(F)(F)F)oc2c1`, the inhibition was 47.7% (active).

On to `CCN(CC)S(=O)(=O)c1cc([N+](=O)[O-])ccc1NNC(=O)Nc1ccc(F)cc1`, for which the inhibition was 2% (inactive).

For `COc1ccccc1CN(Cc1nc2ccccc2c(=O)[nH]1)S(=O)(=O)c1ccc(C)cc1`, the inhibition is -16.5% (inactive).

As to `COc1ccc(OC)c2sc(NC(=O)c3ccc(S(=O)(=O)N(C)C)cc3)nc12`, the inhibition was -12.2% (inactive).

In the case of `Cc1cc(-c2ccc([N+](=O)[O-])cc2)nc2ccccc12`, the inhibition was -26.6% (inactive).

Regarding `CCOc1ccc(C(=O)CCN2CCCCCC2)cc1`, the inhibition is 70.2% (active).

In the case of `COc1ccc(C(=O)NCCNc2ccc([N+](=O)[O-])cc2)cc1`, the inhibition was -51.3% (inactive).

For `COc1ccc(-n2nc3c(c2NC(=O)CCCl)CSC3)cc1`, the inhibition was 1.9% (inactive).

Turning to `Nc1ccc2c3c(cccc13)C(=O)N(c1ccccc1)C2=O`, the inhibition was -19.1% (inactive).

As to `Cc1ccc(C(=O)N2CCOCC2)cc1S(=O)(=O)N1CCCCC1`, the inhibition was -11.7% (inactive).

Consider `COc1ccc(C(=O)NC2CCN(CC(=O)NCc3ccccc3F)CC2)cc1`, for which the inhibition is -30.3% (inactive).

For the molecule `CC1(C)CC(=O)C(Sc2ccc(Br)cc2)=C(O)C1`, the inhibition is -57.7% (inactive).

On to `O=C(O)CC(NC(=O)C1CCCCC1)c1ccc(OC2CCCC2)cc1` (stereo unspecified), for which the inhibition was 65.3% (active).

As for `CCc1ccc(C(=O)COC(=O)C(CCSC)NC(=O)c2ccccc2)cc1` (stereo unspecified), the inhibition was 16.6% (inactive).

As for `Clc1ccc(CNC2CCCC2)cc1`, the inhibition is 9.1% (inactive).

As for `COc1cccc(CNC(=O)CCC(=O)N2CCSc3ccccc32)c1OC`, the inhibition is 5.1% (inactive).

For the molecule `Cc1cc(-c2ccc(/C=N/n3cnnc3)o2)ccc1Cl`, the inhibition is 67.4% (active).

Regarding `CC(C)Cn1c(N)c(C(=O)COC(=O)c2ccc(Cl)cc2)c(=O)n(C)c1=O`, the inhibition is 4.6% (inactive).

Turning to `C=CCC(c1ccccc1F)N(CCN1CCOCC1)C(=O)Nc1cccc(Cl)c1` (stereo unspecified), the inhibition is 7.7% (inactive).

Consider `O=S(=O)(Nc1nc2ccccc2[nH]1)c1ccc2ccccc2c1`, for which the inhibition is 56.9% (inactive).

`Cc1cc(C)nc(/N=C2/NC(=O)CS2)n1`: the inhibition was 11.8% (inactive).

A word on the inhibition: it is the change of the read-out against control, counted positive when it falls.
